Measurements taken from the supplement of paper PMC11732987, “Enantioselective OTUD7B fragment discovery through chemoproteomics screening and high-throughput optimisation” (Communications Chemistry, 2025).

Assays:
Experiment in all cases: log2 ratio of Biotin-Ahx-Ub-VS probe labelling (fragment/DMSO); higher = less target engagement (more negative = stronger competition), active = hit call of the paper (q ≤ 0.05, log2 ratio ≤ -1)
Conditions in all cases: compound concentration: 200 uM; treatment time: 3 h
USP42 = target: T1, USP42 (UniProt Q9H9J4)
T1 sequence (whole entry): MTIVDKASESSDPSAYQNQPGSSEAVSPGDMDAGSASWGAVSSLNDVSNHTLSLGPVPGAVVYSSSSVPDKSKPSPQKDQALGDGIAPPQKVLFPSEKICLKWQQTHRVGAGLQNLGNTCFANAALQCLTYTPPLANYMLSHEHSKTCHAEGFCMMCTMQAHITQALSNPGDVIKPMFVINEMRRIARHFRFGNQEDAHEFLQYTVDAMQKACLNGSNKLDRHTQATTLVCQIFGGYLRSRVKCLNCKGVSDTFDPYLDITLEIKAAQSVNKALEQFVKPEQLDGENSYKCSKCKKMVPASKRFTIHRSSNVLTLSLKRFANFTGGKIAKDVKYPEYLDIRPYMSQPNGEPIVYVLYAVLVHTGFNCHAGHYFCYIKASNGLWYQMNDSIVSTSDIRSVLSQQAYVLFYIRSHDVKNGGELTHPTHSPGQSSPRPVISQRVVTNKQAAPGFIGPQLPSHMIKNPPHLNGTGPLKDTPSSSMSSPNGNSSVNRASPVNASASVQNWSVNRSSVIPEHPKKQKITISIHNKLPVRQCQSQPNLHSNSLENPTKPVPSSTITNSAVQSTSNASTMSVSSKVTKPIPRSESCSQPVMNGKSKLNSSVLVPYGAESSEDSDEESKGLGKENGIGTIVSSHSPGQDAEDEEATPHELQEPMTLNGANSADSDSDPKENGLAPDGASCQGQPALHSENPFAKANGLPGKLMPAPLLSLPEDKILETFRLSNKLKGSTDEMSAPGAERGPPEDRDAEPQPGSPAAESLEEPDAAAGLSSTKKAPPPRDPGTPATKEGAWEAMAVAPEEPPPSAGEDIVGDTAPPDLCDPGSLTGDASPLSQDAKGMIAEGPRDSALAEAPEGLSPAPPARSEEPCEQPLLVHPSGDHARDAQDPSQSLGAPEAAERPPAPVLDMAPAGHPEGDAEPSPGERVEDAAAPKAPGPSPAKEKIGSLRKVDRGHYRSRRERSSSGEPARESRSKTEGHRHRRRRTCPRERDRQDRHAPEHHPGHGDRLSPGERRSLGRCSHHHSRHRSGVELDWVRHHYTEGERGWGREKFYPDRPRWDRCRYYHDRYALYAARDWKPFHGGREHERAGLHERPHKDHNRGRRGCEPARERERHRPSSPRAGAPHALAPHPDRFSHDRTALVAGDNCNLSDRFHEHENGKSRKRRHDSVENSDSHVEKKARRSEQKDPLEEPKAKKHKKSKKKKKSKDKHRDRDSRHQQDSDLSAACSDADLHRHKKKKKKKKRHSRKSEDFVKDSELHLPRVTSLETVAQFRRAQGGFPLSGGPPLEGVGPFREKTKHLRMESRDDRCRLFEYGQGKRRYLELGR
Method in brief: (§1)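 HEK293T lysate, 495 µg per sample in Tris/CHAPS/IGEPAL buffer with protease inhibitors, was treated in triplicate with fragment at 200 µM or vehicle for 3 h and then with Biotin-Ahx-Ub-VS at 0.5 µM final for 1 h. Labelled DUBs were NeutrAvidin-enriched, digested with LysC and trypsin, and run by diaPASEF LC-MS/MS. Spectronaut label-free quantities were global-median-normalised, and values are average log2 fragment/vehicle ratios by unpaired t-test on proteins with ≥2 unique peptides.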

USP46 = USP46 (UniProt P62068)
Sequence of USP46 (P62068 whole entry): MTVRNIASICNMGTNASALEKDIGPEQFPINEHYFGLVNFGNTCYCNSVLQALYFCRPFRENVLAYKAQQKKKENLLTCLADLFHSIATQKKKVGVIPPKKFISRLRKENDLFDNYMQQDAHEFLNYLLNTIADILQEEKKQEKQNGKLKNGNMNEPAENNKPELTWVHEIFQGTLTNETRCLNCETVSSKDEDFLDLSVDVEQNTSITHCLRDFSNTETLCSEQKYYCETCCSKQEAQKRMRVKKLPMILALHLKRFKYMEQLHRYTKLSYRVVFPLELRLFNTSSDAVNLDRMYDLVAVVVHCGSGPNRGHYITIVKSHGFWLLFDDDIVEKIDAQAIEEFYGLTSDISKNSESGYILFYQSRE
Method in brief: as §1

USP47 = target: T2, USP47 (UniProt Q96K76)
T2 sequence (whole entry): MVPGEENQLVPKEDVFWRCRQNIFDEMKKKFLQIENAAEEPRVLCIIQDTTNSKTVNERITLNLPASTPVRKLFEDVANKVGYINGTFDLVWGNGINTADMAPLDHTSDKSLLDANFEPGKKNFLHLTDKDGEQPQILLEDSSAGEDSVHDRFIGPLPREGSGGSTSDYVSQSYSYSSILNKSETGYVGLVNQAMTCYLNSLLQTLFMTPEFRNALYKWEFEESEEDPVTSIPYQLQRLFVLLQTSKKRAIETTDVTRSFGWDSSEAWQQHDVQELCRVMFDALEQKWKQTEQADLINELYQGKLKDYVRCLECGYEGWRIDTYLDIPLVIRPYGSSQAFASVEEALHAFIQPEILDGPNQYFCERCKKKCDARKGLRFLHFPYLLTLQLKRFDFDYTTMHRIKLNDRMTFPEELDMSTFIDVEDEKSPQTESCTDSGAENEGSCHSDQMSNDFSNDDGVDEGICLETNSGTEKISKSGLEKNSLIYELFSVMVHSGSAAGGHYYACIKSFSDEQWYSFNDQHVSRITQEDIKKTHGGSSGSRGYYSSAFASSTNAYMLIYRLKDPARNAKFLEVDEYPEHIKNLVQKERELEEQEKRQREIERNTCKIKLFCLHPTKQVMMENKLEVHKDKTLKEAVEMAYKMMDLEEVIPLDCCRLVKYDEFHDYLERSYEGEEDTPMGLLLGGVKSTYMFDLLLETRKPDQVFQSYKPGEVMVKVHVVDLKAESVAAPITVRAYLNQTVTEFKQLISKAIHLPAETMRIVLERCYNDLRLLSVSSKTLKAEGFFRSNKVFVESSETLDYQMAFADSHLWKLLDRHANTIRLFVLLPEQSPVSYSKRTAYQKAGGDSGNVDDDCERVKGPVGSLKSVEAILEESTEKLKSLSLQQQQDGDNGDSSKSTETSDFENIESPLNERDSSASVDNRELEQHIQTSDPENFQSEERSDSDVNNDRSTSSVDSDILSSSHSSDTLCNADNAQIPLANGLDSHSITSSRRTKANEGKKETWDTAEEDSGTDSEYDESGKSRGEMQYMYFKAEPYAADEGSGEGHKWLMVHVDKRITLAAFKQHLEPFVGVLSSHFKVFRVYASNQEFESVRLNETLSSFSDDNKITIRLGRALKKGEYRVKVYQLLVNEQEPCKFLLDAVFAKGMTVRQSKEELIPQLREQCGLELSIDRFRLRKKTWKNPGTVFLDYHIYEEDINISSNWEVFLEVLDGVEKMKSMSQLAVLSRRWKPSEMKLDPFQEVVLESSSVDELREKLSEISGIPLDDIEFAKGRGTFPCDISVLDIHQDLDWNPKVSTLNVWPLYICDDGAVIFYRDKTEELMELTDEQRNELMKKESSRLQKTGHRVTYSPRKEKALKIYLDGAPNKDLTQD
Method in brief: as §1

USP48 = target: T3, USP48 (UniProt Q86UV5)
T3 sequence (whole entry): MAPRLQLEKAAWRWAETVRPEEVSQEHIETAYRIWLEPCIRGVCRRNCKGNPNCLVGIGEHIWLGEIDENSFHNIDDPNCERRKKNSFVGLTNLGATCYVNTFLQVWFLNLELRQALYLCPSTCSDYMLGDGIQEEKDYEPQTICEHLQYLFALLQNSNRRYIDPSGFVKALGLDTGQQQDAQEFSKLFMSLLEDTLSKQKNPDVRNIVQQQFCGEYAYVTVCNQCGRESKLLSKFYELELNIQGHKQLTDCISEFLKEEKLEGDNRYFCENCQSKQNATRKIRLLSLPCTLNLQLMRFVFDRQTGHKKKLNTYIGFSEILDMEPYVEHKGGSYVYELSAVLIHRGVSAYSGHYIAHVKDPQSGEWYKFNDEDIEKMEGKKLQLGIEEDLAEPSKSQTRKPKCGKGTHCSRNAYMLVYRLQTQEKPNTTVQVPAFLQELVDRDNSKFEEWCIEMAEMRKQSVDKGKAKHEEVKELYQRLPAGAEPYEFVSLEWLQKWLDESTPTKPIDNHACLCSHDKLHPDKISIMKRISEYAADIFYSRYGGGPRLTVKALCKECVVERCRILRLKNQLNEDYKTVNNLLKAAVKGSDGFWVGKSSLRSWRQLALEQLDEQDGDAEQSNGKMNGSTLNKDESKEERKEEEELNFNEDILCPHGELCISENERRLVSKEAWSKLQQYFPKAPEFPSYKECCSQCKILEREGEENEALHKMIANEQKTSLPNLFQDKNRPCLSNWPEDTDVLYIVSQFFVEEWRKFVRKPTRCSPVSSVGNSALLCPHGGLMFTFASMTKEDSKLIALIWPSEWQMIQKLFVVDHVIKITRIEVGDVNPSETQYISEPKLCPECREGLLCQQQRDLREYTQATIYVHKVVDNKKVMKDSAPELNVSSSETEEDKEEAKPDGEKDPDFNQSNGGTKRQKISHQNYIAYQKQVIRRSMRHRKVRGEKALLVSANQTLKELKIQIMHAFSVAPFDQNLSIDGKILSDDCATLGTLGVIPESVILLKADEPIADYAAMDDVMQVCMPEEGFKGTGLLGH
Method in brief: as §1

USP5 = target: T4, USP5 (UniProt P45974)
T4 sequence (whole entry): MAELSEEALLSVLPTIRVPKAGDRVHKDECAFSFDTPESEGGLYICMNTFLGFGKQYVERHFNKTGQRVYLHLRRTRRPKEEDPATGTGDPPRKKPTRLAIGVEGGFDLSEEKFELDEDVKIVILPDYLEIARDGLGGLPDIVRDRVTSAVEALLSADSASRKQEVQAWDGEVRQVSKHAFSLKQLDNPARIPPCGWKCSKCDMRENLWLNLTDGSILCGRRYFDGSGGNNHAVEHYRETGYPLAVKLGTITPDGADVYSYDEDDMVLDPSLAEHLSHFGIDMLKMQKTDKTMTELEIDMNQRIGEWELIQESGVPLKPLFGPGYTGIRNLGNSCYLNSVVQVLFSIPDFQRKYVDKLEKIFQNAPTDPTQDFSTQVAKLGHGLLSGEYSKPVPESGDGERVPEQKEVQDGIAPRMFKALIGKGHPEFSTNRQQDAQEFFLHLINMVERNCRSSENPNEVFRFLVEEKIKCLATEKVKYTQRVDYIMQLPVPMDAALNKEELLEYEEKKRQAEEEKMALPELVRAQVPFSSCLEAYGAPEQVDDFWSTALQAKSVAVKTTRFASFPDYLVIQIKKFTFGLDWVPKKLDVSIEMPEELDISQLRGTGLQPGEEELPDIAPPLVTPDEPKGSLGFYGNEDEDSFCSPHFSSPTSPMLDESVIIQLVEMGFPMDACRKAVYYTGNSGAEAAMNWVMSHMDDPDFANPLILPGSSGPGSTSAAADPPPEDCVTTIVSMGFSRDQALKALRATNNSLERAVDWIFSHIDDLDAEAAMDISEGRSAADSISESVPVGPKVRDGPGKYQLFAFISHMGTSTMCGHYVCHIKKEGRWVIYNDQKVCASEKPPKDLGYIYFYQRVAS
Method in brief: as §1

USP54 = USP54 (UniProt Q70EL1)
Sequence of USP54 (Q70EL1 whole entry): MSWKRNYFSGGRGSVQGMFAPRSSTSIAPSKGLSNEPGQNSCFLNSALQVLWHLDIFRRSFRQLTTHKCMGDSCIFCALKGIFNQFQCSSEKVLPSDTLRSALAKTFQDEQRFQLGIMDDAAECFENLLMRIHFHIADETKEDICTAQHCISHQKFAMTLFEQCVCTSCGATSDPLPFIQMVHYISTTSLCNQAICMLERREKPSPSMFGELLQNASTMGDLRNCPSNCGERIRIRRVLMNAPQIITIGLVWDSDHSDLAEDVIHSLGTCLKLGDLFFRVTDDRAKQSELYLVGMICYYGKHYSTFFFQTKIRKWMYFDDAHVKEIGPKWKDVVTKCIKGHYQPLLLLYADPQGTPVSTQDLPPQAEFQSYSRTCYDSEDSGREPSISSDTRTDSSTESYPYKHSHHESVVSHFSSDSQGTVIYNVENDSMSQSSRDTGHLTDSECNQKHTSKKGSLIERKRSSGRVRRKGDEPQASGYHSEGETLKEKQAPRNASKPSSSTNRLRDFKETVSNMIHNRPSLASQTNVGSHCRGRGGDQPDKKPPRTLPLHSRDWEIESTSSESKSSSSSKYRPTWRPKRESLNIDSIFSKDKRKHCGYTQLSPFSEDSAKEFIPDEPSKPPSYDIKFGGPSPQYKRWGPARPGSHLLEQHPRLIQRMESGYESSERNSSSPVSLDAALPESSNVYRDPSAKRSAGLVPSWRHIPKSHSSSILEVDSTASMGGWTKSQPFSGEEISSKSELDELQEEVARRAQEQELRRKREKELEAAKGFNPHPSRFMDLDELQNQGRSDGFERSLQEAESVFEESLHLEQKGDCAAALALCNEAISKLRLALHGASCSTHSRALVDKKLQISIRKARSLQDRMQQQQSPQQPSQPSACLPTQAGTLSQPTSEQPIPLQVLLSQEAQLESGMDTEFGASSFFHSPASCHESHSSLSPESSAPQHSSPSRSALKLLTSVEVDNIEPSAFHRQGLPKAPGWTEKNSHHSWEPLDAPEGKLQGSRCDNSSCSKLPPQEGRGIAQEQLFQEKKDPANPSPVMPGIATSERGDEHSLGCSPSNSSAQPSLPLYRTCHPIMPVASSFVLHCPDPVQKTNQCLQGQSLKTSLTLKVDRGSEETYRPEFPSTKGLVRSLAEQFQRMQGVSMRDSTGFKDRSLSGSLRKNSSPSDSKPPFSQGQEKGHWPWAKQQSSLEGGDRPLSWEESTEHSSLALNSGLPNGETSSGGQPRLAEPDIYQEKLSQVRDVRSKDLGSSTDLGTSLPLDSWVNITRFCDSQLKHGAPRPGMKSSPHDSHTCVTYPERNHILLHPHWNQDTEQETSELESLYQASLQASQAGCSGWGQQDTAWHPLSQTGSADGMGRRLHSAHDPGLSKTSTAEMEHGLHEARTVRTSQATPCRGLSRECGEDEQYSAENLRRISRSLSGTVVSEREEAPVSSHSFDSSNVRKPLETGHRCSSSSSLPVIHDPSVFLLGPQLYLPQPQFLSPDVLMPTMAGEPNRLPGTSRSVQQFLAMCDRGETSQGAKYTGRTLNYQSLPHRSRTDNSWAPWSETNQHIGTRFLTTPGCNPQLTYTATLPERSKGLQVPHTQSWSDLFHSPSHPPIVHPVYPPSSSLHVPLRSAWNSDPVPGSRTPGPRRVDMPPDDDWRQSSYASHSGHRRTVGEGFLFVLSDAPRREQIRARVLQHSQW
Method in brief: as §1

USP7 = USP7 (UniProt Q93009)
Sequence of USP7 (Q93009 whole entry, looked up): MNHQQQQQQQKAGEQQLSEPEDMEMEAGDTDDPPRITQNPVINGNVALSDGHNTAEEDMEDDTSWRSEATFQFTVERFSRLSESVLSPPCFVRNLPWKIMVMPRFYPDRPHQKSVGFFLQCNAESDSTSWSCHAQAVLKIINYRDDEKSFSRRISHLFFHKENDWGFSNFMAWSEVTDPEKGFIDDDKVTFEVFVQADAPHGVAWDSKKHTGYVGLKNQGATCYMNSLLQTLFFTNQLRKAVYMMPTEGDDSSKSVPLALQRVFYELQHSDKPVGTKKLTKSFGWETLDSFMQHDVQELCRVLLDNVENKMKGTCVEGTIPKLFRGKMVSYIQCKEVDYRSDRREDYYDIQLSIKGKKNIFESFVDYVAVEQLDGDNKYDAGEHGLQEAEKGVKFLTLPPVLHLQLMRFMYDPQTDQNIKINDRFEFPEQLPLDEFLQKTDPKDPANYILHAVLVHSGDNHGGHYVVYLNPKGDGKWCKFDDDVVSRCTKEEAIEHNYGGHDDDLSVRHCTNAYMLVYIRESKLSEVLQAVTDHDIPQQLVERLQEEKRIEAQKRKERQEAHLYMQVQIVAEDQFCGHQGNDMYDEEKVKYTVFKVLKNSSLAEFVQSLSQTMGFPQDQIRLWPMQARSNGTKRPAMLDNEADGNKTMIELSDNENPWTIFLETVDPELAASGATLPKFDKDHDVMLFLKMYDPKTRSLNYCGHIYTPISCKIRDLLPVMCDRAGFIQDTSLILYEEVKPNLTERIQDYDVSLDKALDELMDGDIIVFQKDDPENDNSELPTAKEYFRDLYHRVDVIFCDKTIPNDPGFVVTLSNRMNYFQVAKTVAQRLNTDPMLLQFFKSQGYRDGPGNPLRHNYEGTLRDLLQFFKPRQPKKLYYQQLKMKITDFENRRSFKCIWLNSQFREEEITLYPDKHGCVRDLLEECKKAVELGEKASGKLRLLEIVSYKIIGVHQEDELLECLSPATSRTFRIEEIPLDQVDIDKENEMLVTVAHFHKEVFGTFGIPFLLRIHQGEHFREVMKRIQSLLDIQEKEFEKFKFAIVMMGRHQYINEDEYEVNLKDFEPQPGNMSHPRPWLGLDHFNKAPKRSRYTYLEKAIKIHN
Method in brief: as §1

USP8 = target: T5, USP8 (UniProt P40818)
T5 sequence (whole entry): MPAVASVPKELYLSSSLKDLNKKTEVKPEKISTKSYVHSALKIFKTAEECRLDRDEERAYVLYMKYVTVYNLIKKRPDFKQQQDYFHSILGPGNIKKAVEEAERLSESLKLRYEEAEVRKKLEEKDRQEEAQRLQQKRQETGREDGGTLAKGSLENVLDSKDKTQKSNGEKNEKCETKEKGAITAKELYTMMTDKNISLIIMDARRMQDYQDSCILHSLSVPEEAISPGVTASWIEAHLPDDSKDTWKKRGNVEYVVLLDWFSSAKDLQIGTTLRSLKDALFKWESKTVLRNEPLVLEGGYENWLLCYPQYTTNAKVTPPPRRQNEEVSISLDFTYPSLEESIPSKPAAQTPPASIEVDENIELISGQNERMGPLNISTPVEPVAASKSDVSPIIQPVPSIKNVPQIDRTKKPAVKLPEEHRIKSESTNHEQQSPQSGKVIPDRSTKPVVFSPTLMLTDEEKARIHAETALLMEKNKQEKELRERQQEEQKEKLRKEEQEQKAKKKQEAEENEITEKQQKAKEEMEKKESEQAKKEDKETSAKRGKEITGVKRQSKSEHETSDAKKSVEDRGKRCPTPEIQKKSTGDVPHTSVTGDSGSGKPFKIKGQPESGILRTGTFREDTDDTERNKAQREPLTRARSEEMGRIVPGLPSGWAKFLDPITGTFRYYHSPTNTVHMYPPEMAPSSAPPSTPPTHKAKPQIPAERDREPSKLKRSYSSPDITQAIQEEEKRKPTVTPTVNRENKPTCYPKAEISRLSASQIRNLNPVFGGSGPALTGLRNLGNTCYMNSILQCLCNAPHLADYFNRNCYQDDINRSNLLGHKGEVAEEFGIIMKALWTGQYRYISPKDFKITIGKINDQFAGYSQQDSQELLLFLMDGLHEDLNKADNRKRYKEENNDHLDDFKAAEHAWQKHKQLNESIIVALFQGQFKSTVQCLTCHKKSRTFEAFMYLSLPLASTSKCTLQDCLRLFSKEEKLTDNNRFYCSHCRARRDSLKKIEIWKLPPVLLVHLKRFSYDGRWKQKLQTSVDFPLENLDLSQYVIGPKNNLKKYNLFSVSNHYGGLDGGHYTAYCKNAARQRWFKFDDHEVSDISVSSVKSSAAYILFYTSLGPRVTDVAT
Method in brief: as §1

USP9X = USP9X (UniProt Q93008)
Method in brief: as §1

UniProt O00487 = target: UniProt O00487
Sequence of UniProt O00487 (O00487 whole entry): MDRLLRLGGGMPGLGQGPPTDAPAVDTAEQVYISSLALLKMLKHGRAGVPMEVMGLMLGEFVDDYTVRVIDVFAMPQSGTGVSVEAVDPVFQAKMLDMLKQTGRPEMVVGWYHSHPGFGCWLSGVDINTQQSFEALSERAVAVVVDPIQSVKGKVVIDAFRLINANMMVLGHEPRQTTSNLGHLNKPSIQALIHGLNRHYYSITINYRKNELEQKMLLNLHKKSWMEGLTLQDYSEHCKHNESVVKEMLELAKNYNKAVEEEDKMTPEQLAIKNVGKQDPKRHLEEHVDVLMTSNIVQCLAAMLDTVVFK
Method in brief: as §1

Measured: log2 ratio of Biotin-Ahx-Ub-VS probe labelling

Cl.O=C(CCl)N1CCN(Cc2ccccc2)CC1
inactive: USP42 0.128 | USP46 -0.101 | USP47 -0.389 | USP48 -0.499 | USP5 -0.052 | USP54 0.13 | USP7 -0.607 | USP8 -0.333 | USP9X -0.369 | UniProt O00487 -0.299
